Source: PubChem BioAssay
Cardio protect: protects H9c2 cardiomyocytes from peroxide injury. H2O2 injury protection, ATPLite, 2 h. protection from H2O2 cell death, % at 20 µM. 360,000 compounds, 0.63% hits. AID 588492;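 active = compounds giving at least 50% protection of heart cells from peroxide-induced death in the single-dose screen, raw or plate-pattern-corrected value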;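 also: 0% = DMSO wells with peroxide and 100% = DMSO wells without peroxide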
hiPSC survival: hiPSC single-cell survival enhancement; 360,000 compounds, 0.044% hits; AID 602274; ATPlite luminescence; 100% = ROCK inhibitor wells, 0% = DMSO; survival enhancement, % at 20 µM; in the data active = survival enhancement above about 18%;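 also: cells exposed to compounds for 16 hours before the ATP read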
Myeloid diff MLP: myeloid differentiation induction; ER-HoxA9 myeloid progenitors, lysozyme-GFP differentiation, flow cytometry; calls only at 10 µM; 360,000 compounds, 1% hits;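 active = normalized GFP-positive differentiation at or above the plate's own cutoff, the solvent-only control mean plus 3 SD; inconclusive = no clear call, values can overlap the other calls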;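 also: cells exposed to compound for four days before flow analysis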
ABCB6 inh MLPCN: human ABCB6 transporter inhibition | Q9NP58 | K562-ABCB6 porphyrin accumulation, flow cytometry, 1 h; active compounds read low | fluorescence ratio to DMSO, % at 10 µM | 360,000 compounds, 0.19% hits | AID 602162;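 active = fluorescence ratio to DMSO below 75%, the collection mean minus 3 SD; inconclusive = too few cells collected in the well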;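 also: signal is porphyrin accumulated inside mitochondria; 100% equals median channel fluorescence of DMSO control wells; lower ratio means ABCB6 inhibition with less porphyrin fluorescence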
beta cell repl: inducers of beta-cell replication in MIN6 cells; proliferation, % at 10 µM; 330,000 compounds, 0.29% hits; MIN6 cells proliferation, ATPlite luminescence, 48 h; cells starved in 0.2% serum; 100% = growth in 10% serum; AID 2380;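 active = compounds whose signal lies at least 3.5 SD above the mean of all wells on their plate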;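 also: 0% = DMSO-treated cells in low-serum medium and 100% = 10% serum control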
ABCB6 blocker 1: inhibitors of human ABC transporter ABCB6; shares compounds with ABCB6 inh MLPCN; K562-ABCB6 porphyrin accumulation, flow cytometry, 1 h; active compounds read low; ratio response (% of DMSO), % at 10 µM; 700 tested, under 10 active;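 active = repeat-averaged ratio response below 75% of DMSO, the collection mean minus 3 SD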;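 also: median porphyrin fluorescence at 575 nm with 488 nm excitation from mitochondria; lower ratio means less porphyrin signal so ABCB6 inhibition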
K562 vector FC: effect in K562 cells lacking ABCB6, counter-screen. shares compounds with ABCB6 inh MLPCN. 25 tested, under 10 active. K562 empty-vector cells, flow cytometry fluorescence, 1 h. percent response (fluorescence), % at 100 µM;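 active = compounds whose half-maximal effective concentration is below 100 µM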
An asterisk follows results filed as active; i = inactive; ? = inconclusive; . = no result given. In the library only some 2.2% were active in any assay of this set; here they are far more common.

SMILES	Cardio protect	hiPSC survival	Myeloid diff MLP	ABCB6 inh MLPCN	beta cell repl	ABCB6 blocker 1	others
COc1ccc(S(=O)(=O)N2CCN(S(=O)(=O)c3ccc(C(F)(F)F)cc3)CC2)cc1C	-5	0	i	88	-3	.
O=c1cc(-c2ccc(O)cc2)oc2ccccc12	22	0	i	100	-1	.
O=C(Oc1ccc2c(=O)c(Oc3ccc4ccccc4c3)coc2c1)c1cncc(Br)c1	-3	0	i	73*	0	102
CN(C)C(CNC(=O)CCc1nc2cc(Cl)ccc2n(Cc2ccccc2)c1=O)c1ccccc1 (configuration not stated)	1	0	i	100	-6	.
CCOC(=O)c1ccc(NC(=O)c2nc(S(=O)(=O)Cc3ccccc3)ncc2Cl)cc1	-22	20*	i	46*	-7	.	K562 vector FC=231
CCN1C(=O)C(CC(=O)NC)N(NC(=O)c2ccccc2)C1=S (configuration not stated)	0	3	i	100	-2	.
Cc1cccc(NC(=O)NNC(=O)COc2ccc(Cl)cc2)c1	5	0	i	98	-1	.
CC(=O)Nc1cccc(-c2ccnc3c2CC(C)(C(=O)Nc2ccc4c(c2)OCO4)O3)c1 (configuration not stated)	30	-2	.	105	.	102
CCCS(=O)(=O)c1ncc(Cl)c(C(=O)Nc2ccc(S(=O)(=O)Nc3ncccn3)cc2)n1	-1	0	i	103	-2	104
CCc1ccc(S(=O)(=O)N2CC(=O)Nc3ccccc32)cc1	-1	2	i	94	-3	.
COc1ccccc1NC(=O)C1CCCCN1S(=O)(=O)c1ccc(F)cc1 (configuration not stated)	7	0	i	96	2	.
O=C(Nc1ccc2c(c1)OCO2)C1Cc2c(-c3ccc(Cl)cc3)ccnc2O1 (configuration not stated)	0	-2	i	97	.	97
Cc1ccc(NC(=O)c2nc(S(=O)(=O)Cc3ccccc3C)ncc2Cl)cc1C	-18	0	?	48*	-7	.	K562 vector FC=254
Cc1ccccc1N(Cc1ccccc1F)S(C)(=O)=O	0	6	i	63*	-2	99
CCn1cc([N+](=O)[O-])c(C(=O)N2CCN(C(=O)c3ccco3)CC2)n1	0	3	i	103	-3	.
COCCNC(=O)CCc1nnc2ccc(N3CCC(C)CC3)nn12	-2	0	i	96	-5	101
CCOC(=O)C1=C(Cc2ccc(C)cc2)C(=O)c2ccccc2C1=O	.	.	.	.	-6	.
CC(C)c1ccc(CC(=O)N2CCC2(C)C(=O)NS(=O)(=O)c2ccc(F)cc2F)cc1 (configuration not stated)	5	-4	i	99	.	97
CC(C)CC(=O)OCC(=O)Nc1ccccc1Sc1ccccc1	8	0	i	74*	0	99
CNC(=O)c1c[nH]n2c(=O)c(Cc3ccccc3F)c(C)nc12	12	-1	i	107	-3	116
CC1CN(c2ccc([N+](=O)[O-])cc2C(=O)N2CCOCC2)CC(C)N1 (configuration not stated)	8	-2	i	99	-2	.
CC(C)c1ccc(CC(=O)N2CCC2(C)C(=O)NS(=O)(=O)c2cccc(OC(F)F)c2)cc1 (configuration not stated)	2	-1	i	95	.	97
CC(=O)Nc1ccc(NC(=O)c2nc(S(=O)(=O)Cc3cccc(C)c3)ncc2Cl)cc1	-12	5	?	67*	-7	.	K562 vector FC=224
CCOc1ccc2nc(SCC(=O)NCc3ccccc3OC)[nH]c2c1	-2	1	i	72*	0	103
COc1ccccc1C1CCN(Cc2c(C)[nH]c3ccccc23)CC1	-2	0	i	26*	-4	102
SMILES	Cardio protect	hiPSC survival	Myeloid diff MLP	ABCB6 inh MLPCN	beta cell repl	ABCB6 blocker 1	others
O=C(CCc1nc(-c2ccccc2Cl)no1)NC1CCCCC1	2	-1	i	73*	-4	99
COc1ccccc1-c1cc2nc(NCCOc3ccccc3)ccn2n1	-6	2	i	61*	.	104
Cc1ccnc(NC(c2cccnc2)c2ccc3cccnc3c2O)c1 (configuration not stated)	30	-2	i	94	-5	.
Cc1ccc(-c2nnc(SCC(=O)Nc3ccccc3F)o2)cc1	-20	-7	i	101	-6	.
O=C(Nc1cccc(C(F)(F)F)c1)C1Cc2c(-c3ccccc3Oc3ccccc3)ccnc2O1 (configuration not stated)	-22	1	i	87	.	99
COc1cc(/C=N/NC(=O)c2ccc3nc[nH]c3c2)ccc1O	9	0	i	87	1	.
O=C(NCc1ccco1)c1c2c(nc3ccccc13)CCC2	13	-1	i	74*	-1	101
COc1ccc(-c2cc(C(=O)Nc3c(C)nn(Cc4ccccc4)c3C)no2)cc1	-8	-2	i	51*	-3	100
COc1ccc(CCCNC(=O)C2Cc3c(-c4cccc(NC(C)=O)c4)ccnc3O2)cc1 (configuration not stated)	3	-2	i	95	.	.
CC(=O)c1ccc2c(c1)N(CCCN(C)C)c1ccccc1S2	3	0	i	100	.	.
CCOc1ccc(C(=O)Nc2cc3c(cc2N2CCCC2)n(CC)c(=O)n3CC)cc1OCC	9	0	.	102	1	.
Cc1cc2nc3n(c2cc1C)CC1CC(C(=O)NCc2cccc(C(F)(F)F)c2)N(C)C31 (configuration not stated)	-2	-2	i	101	3	.
CC(C)c1nnc(NC(=O)c2nc(S(=O)(=O)Cc3ccccc3)ncc2Cl)s1	-11	0	?	81	-8	.	K562 vector FC=199
COc1ccc(NC(=O)c2scc(S(=O)(=O)C(C)C)c2N)cc1	-5	-1	i	98	-2	.
CS(=O)(=O)Nc1cccc(NC(=O)C2Cc3c(-c4cccc(C(N)=O)c4)ccnc3O2)c1 (configuration not stated)	6	-2	i	61*	.	100
Cc1cc(NC(=O)c2cc(C)on2)n(-c2ccccc2)n1	-7	-2	i	72*	0	103
Cc1nn(Cc2c(F)c(F)c(F)c(F)c2F)c(C)c1NC(=O)c1c(-c2ccccc2)nn(-c2ccccc2)c1C	17	-3	i	38*	-2	98
CCOC(=O)C1(C(=O)OCC)CCN(S(=O)(=O)c2ccccc2)CC1	1	-2	i	101	.	99
COC(=O)c1ccc(NC(=O)c2nc(S(=O)(=O)Cc3cccc(C)c3)ncc2Cl)cc1	-15	19	i	41*	-7	91
Cc1ccc(NC(=O)c2ccc3c(c2)CCN3S(C)(=O)=O)c(C)c1	0	0	i	101	-1	.
